Screening data (PubChem)
The list is not random: actives were taken first. Their share in the collection is about 15%.
SARS PLpro yeast: inhibitors of SARS-CoV papain-like protease in yeast; S. cerevisiae expressing SARS-CoV PLpro, growth rescue; Potency, µM (titrated, usually from 32.9 µM), most hits filed as activators; 330,000 compounds, 0.19% hits; AID 485353; calls by dose curve; also: nearly all actives have a fitted effect of over 55% in size
Pf growth 48h: inhibits P. falciparum growth in the first generation, 48 h | P. falciparum luciferase growth in erythrocytes, 48 h | Potency, µM (highest dose often 28.7 µM), usual class: inhibitors | 310,000 compounds, 5.9% hits
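Here the parasites carry a stable luciferase gene and grow inside erythrocytes in Albumax-based RPMI medium with compound for one erythrocytic cycle. Activity is scored as loss of luminescent signal.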
Sm TGR block: blocks Schistosoma mansoni thioredoxin glutathione reductase; Q962Y6; purified TGR, DTNB reduction, TNB absorbance 405 nm; Potency, µM (doses to about 114 µM), usual class: inhibitors; 360,000 compounds, 3% hits; also: nearly all actives have a fitted effect of over 60% in size
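First, TGR (20 nM dispensed) and NADPH were mixed with compound. Second, a 15 min room-temperature incubation followed. Third, further NADPH and then DTNB were added to start the reaction. Finally, TNB absorbance was monitored kinetically.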
Pf growth 96h: P. falciparum growth inhibition at 96 hour, primary screen for plastid delayed-death inhibitors. P. falciparum luciferase reporter growth, 96 h. Potency, µM (doses to about 28.7 µM), hits mostly inhibitors. 320,000 compounds, 6.9% hits. AID 504834
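96 h incubation, 37 C, 5% CO2, of luciferase-reporter P. falciparum-infected RBCs (2% hematocrit, 0.05% parasitemia final) with test compounds; endpoint luminescence.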
HCV inhibitor: blocks hepatitis C virus; Huh7.5.1 HCVcc-Cre infection, luciferase reporter, 44 h; Potency, µM (highest dose often 41.8 µM), actives largely listed as inhibitors; 340,000 compounds, 3.4% hits
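1,000 cells/well; 4 h culture; + compound; + HCVcc-Cre (~0.5 moi); 44 h; luciferase substrate, RT 15 min; read 15 sec.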
HCMV inh: inhibitors of human cytomegalovirus | HFF cells, HCMV-luciferase reporter, 72 h; stronger effect = lower value | activity change, negative = inhibition, % at 57.5 µM | 410,000 compounds, 4.5% hits | AID 1259415; in the data active = activity change below about -60%; inconclusive = no clear call, values can overlap the other calls; inactive = above about -39%
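Luciferase read-out from HCMV-luciferase-infected HFFs (MOI 1 PFU/cell) 72 h post infection at 37C; compounds added after 16 h cell attachment; activity normalized between buffer-only basal and Salinomycin (10uM) inhibitor controls.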
Numbers stand for hits; – = inactive; ? = inconclusive; · = no result shown; [ ] = dose if it differs, or a comment. Unless noted, calls follow the shape of the dose curve; as a rule, active = well fitted curve in the direction sought with a large enough effect; inconclusive = small, poorly fitted or top-dose-only effect, or another doubt; inactive = no such curve, though single readings can be large; an effect the other way counts as inactive or inconclusive.

SMILES	SARS PLpro yeast	Pf growth 48h	Sm TGR block	Pf growth 96h	HCV inhibitor	HCMV inh
CC[C@]12c3[nH]c4cc(-c5ccco5)ccc4c3CCN1C(=O)[C@@H](CC(=O)NC(C)(C)C)C[C@@H]2C(=O)N1CCN(C(=O)C2CC2)CC1	–	·	·	·	–[8.37 µM]	–
O=C(c1cc(-c2cccc(Br)c2)nc2ccccc12)N1CCCC1	–	?	–	–	–	?
O=C(NC(O)C(=O)c1ccccc1)c1ccccn1 (stereo unspecified)	–	–	–	–	–	–
Cc1cc(-c2nn(-c3ccccc3F)cc2CN2CCCC(CO)C2)c(C)s1 (stereo unspecified)	–	–	–	2.33µM	?	-85.8
COc1ccc(C(c2nnnn2Cc2ccccc2)N2CCC(n3c(=O)[nH]c4ccccc43)CC2)cc1 (stereo unspecified)	·	·	·	·	·	-65.3
C=C1CCN([C@@H](CC(C)C)C(=O)NCc2ccco2)S(=O)(=O)c2ccccc21	·	·	·	·	–	–
C#CC[N+]1(CC#Cc2ccccc2)CCCC1	–	3.3µM	–	–	–	–
COCCN(C(=O)CSc1n[nH]c(-c2ccc(OC)cc2)n1)c1c(N)n(Cc2ccccc2)c(=O)[nH]c1=O	–	?	–	–	–	–
Cc1ccc(Sc2nc(-c3ccccc3)nnc2C(F)(F)F)cc1	–	13.1µM	–	–	?	–
Cc1cc(C)n(-c2ccc(C(=O)Nc3ccc(S(=O)(=O)NCc4ccco4)cc3)cc2)n1	–	13µM	–	–	3.5µM	-96
Cc1cccc(COCC(Cc2ccccc2)N2CCN(C(=O)c3ccc(Cl)c(Cl)c3)CCC2=O)c1 (stereo unspecified)	–	?	–	?	?	–
CCC(CC)NC(=O)CSc1ccc(S(=O)(=O)N2CCCCC2)cn1	–	–	–	?	–	?
CC(=O)Nc1c(C)nn(-c2ccccc2)c1N1CCC(C(=O)Nc2ccccc2F)CC1	·	·	–	·	·	–
O=C(Nc1ccc(Cc2ccncc2)cc1)c1ccc(S(=O)(=O)N2CCOCC2)cc1	–	?	–	–	?	-73
O=[N+]([O-])c1ccc(Cl)c(S(=O)(=O)Nc2ccc(-c3ccc(N4CCCC4)nn3)cc2)c1	–	?	–	?	–	-64.3
CCN(CC)S(=O)(=O)c1ccc(N2CCCC2)c(NC(=O)c2ccncc2)c1	–	–	–	–	–	–
CCOC(=O)c1c(S(=O)(=O)N2CCCC(C(=O)Nc3cccc(Cl)c3)C2)c(C)n(C)c1C (stereo unspecified)	·	·	–	·	·	–
Cc1ccc(SCCC(=O)N/N=C/c2ccccc2O)cc1	?	14.7µM	–	?	?	-84.8
O=C(COC(=O)c1cccs1)NC1CCCC1	–	–	–	?	–	–
CC(=O)N1CCc2cc(Br)cc(S(=O)(=O)N3CCC(C)CC3)c21	·	·	–	·	·	–
CC(=O)COC(=O)C1CCN(S(=O)(=O)c2cc([N+](=O)[O-])ccc2Cl)CC1	–	–	7.94µM	–	–	–
Cc1ccc(NC(=O)COC(=O)C2CC(=O)N(Cc3ccccc3)C2)cc1S(=O)(=O)N(C)C (stereo unspecified)	–	–	–	–	–	–
COC(=O)c1ccc(NC(=O)C2CCCN2C(=O)OCc2ccccc2)cc1 (stereo unspecified)	–	–	–	5.9µM	–	–
CCOC(=O)c1ccc(NS(=O)(=O)c2c(C)[nH]c(C)c2C(=O)N2CCCCC2)cc1	–	?	–	–	–	–
CNS(=O)(=O)c1cccc(C(=O)OCC(=O)c2cc(C)n(-c3ccc4c(c3)OCO4)c2C)c1	–	·	–	5.2µM	–	–
SMILES	SARS PLpro yeast	Pf growth 48h	Sm TGR block	Pf growth 96h	HCV inhibitor	HCMV inh
O=C(O)/C=C/C(=O)N(CC1CCCO1)C1CC(=O)N(c2c(Cl)cccc2Cl)C1=O (stereo unspecified)	–	–	40µM	–	?	–
COc1ccc(OC)c(N2C(=O)NC(=O)/C(=C/c3ccc([N+](=O)[O-])s3)C2=O)c1	–	–	4µM	–	–	–
COc1ccc(CCn2c(=N)c(S(=O)(=O)c3ccc(C)cc3)cc3c(=O)n4ccccc4nc32)cc1	–	5.22µM	–	3.7µM	–	?
CN(C(=O)Cn1cccc1C1=NC(c2ccccc2)CO1)c1ccccc1 (stereo unspecified)	–	–	–	–	–	–
Cc1cccn2c(=O)c3cc(C(=O)NC4CCCC4)c(=N)n(C4CCCCC4)c3nc12	–	–	–	?	–	–
C[C@@H](C(=O)Nc1cccnc1)n1c(=O)[nH]c2ccccc2c1=O	–	11.7µM	–	?	–	–
COc1ccc(-c2cc(C(C)=O)c(C)n2CCC(=O)NCc2ccc(F)cc2)cc1	·	·	–	·	·	?
CCOC(=O)c1cccnc1SCC(=O)Nc1ccc(C)cc1C	·	·	–	·	·	–
CCCCCCn1c(CN2CCCCC2C)nc2c1c(=O)n(C)c(=O)n2C (stereo unspecified)	–	–	–	?	25.1µM	–
OCC#CC[N+]1(CC#Cc2ccccc2)CCOCC1	–	–	?	–	–	–
O=C(CCl)N1CCN2C(=O)c3ccccc3C12c1ccc(Cl)cc1 (stereo unspecified)	–	–	2.51µM	?	–	-114.6
Cc1ccc(S(=O)(=O)N2CCOCC2)cc1NC(=O)Cn1ccsc1=N	–	–	–	·	–	–
COc1ccc(/C=c2/sc3n(c2=O)C(c2ccccc2OC)C2=C(N=3)c3ccccc3CC2)cc1O (stereo unspecified)	–	2.1µM	–	2.3µM	?	-64
CCOc1ccc(NC(=O)COC(=O)C23CC4CC(CC(C4)C2)C3)c([N+](=O)[O-])c1	–	?	–	?	–	–
Oc1ccc(Cl)cc1Sc1cc(Cl)ccc1O	·	?	·	13.5µM	?	–
COc1cc(-c2nnc(SCC(=O)/C(C#N)=C(\C)N)o2)cc(OC)c1OC	–	?	–	9.28µM	?	–
O=C(Cc1cc(=O)[nH][nH]1)N/N=C/c1c(Cl)cccc1Cl	–	–	–	?	–	–
N=C(N)SCc1nc2ccccc2c(=O)n1-c1ccccc1Cl	–	–	–	?	–	–
O=C(NCC1CCCO1)c1cc2ccccc2nc1Cl (stereo unspecified)	–	–	–	–	–	-70
COc1cc(C(=O)N/N=C/c2sc(N3CCOCC3)nc2-c2ccccc2)cc(OC)c1OC	–	–	–	–	?	–
CC1=C2C(=O)C3C(CC=C4CC(O)CCC43C)C2CCC12OC1CC(C)CNC1C2C (stereo unspecified)	–	13µM	–	?	–	–
CCn1c(=O)c(C2=NS(=O)(=O)c3ccccc3N2)c(O)c2ccccc21	–	–	–	–	·	·
Cc1nnc2sc(SCC(=O)N3CCC(C)CC3)nn2c1=O	–	?	–	3.7µM	–	–
NNC(=O)c1[nH]c2ccc(Cl)cc2c1-c1ccccc1	–	?	–	?	–	-97
